MITF inh = MITF inhibitors, primary screen, biochemical, AlphaScreen, human | Microphthalmia-associated transcription factor (Homo sapiens), O75030 | AlphaScreen MITF homodimerization, bead proximity signal | inhibition, % at 2.6 µM | 650,000 tested, 0.91% active | AID 1259374, 2018; in the data active = inhibition above about 50%;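 note: 0% = vehicle wells with protein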
TEAD-YAP inh = TEAD-YAP interaction inhibition, primary screen, TEAD-YAP interaction inhibitor project, luminescence, HEK-TIYL cells; 640,000 tested, 1.4% active; TEAD-Gal4/YAP UAS-luciferase luminescence; inhibition, % at 9.12 µM; in the data active = inhibition above about 32%;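 note: 0% = median of test compound wells and 100% = reference inhibitor wells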
FBW7 act = FBW7 E3 ligase activators, primary screen, biochemical, AlphaScreen, human; F-box/WD repeat-containing protein 7 (Homo sapiens), Q969H0; AlphaScreen FBW7–phospho-cyclin E peptide binding, activator screen; normalized activity (activation), % at 26.1 µM; 650,000 tested, 0.13% active; AID 1259310, 2017; in the data active = normalized activity above about 1.9%;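 note: purified mutant Fbw7 with reduced substrate affinity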
GPR151 activ = activators of human GPR151, primary screen, cell-based, PathHunter beta-arrestin, luminescence; G-protein coupled receptor 151 (Homo sapiens), Q8TDV0; PathHunter beta-arrestin GPR151 cells; activation, % at 11.2 µM; 650,000 tested, 1% active; in the data active = activation above about 4.9%;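 note: 0% = median of compound wells and 100% = cells with positive control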
GPR151 confirm = GPR151 activators, triplicate retest, confirmation, cell-based, PathHunter beta-arrestin, luminescence; shares compounds with GPR151 activ; GPR151 PathHunter beta-arrestin cells, 90 min; % of EA-reagent control over plate median; activation, % at 11.2 µM; 6,700 tested, under 10 active; AID 1508609, 2020;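 active = mean percent activation across replicates above the confirmation screen cutoff of 4.91%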
GPR119 counter = GPR119 activators in beta-arrestin cells, counter-screen for GPR151 activator project, cell-based, PathHunter beta-arrestin, luminescence, triplicate | 90 min; 0 = compound-well median, 100 = enzyme-acceptor control | AID 1508611, 2020 | shares compounds with GPR151 activ | activation, % at 11.2 µM | 6,700 tested, 0.3% active;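 active = mean percent activation in the counterscreen above 29.09%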;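 note: counterscreen on off-target GPR119 to flag nonselective hits from the GPR151 activator screen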
Target sequence (Q8TDV5 whole entry, looked up): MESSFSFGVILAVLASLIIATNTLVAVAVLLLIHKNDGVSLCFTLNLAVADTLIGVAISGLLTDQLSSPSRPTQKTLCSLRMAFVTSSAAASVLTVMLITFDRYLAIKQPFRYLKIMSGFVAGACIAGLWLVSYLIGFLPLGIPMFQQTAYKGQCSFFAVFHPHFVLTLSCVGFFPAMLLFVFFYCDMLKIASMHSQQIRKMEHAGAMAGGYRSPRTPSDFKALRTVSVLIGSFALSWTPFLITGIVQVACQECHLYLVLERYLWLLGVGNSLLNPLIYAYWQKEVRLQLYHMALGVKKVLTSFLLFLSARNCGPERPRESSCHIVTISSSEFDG
* = called active by the depositor; x = no result given; ! = repeats disagree. This is a sample that favours compounds with a hit; in the whole collection about 3.4% have one here.

SMILES | MITF inh | TEAD-YAP inh | FBW7 act | GPR151 activ | GPR151 confirm | GPR119 counter
O=C(CN1C(=O)c2cccc([N+](=O)[O-])c2C1=O)OCc1ccc(Cl)cc1 | 2 | -1 | 1 | 7.3* | 0 | -8
COc1ccccc1/C=C1\N=C(c2ccc(C)cc2)OC1=O | 7 | -2 | 0 | 0 | x | x
COc1ccc(-c2noc(CN(C)Cc3ccncc3C)n2)c(OC)c1OC | 7 | 4 | 0 | 15* | 0 | 10
COc1ccc(CCNc2cc(C)nc(Nc3cccnc3)n2)cc1 | 6 | 2 | 0 | 1 | x | x
COCCNc1ncnc2c1cnn2-c1ccc(OC)cc1 | 18 | -92 | 1 | 2 | x | x
COc1cc(/C=C/c2[nH]c(=O)[nH]c(=O)c2[N+](=O)[O-])cc(Cl)c1O | 11 | 2 | 0 | 0 | x | x
CCOc1ccccc1NC(=O)c1ccoc1C | 6 | 9 | 0 | 5.9* | 1 | -7
CCOC(=O)c1ccccc1NC(=O)c1cn(-c2ccc(F)cc2F)c(=O)c2ccccc12 | 7 | 0 | 0 | 6.7* | 0 | 8
O=C(COC(=O)c1ccccc1O)c1ccc(Br)cc1 | 18 | -22 | 0 | -2 | x | x
c1cc(Nc2ccc(N3CCOCC3)cc2)nc(Nc2ccc(N3CCOCC3)cc2)n1 | 9 | 14 | 0 | 3 | x | x
CN1CCN(C(=O)c2ccc(-c3nc4ccc(C(=O)NCc5ccccc5)cc4s3)cc2)CC1 | -1 | 1 | 0 | 1 | x | x
COC(C(=O)Nc1ccc(C(F)(F)F)cc1)c1ccccc1 (configuration not stated) | -2 | -6 | 0 | -2 | x | x
Cc1ccc(Cl)cc1NC(=O)CN(c1ccc(Cl)cc1)S(C)(=O)=O | 1 | 13 | 0 | -1 | x | x
O=C(COc1ccc(Nc2ccccc2)cc1)NCC(=O)Nc1ccc(F)c(F)c1F | 9 | 12 | 0 | 3 | x | x
COc1cc(/C=C/c2[nH]c(=O)[nH]c(=O)c2[N+](=O)[O-])cc(OC)c1OC | 10 | -3 | 0 | 7.7* | -1 | -4
O=C(Nc1ccc(-c2nc3ccc(-c4nc5ccccc5o4)cc3[nH]2)cc1)C1CCCCC1 | 17 | -5 | 0 | 4.9* | 1 | 16
CCN1CCN(C(=O)CN(C)S(=O)(=O)c2ccc(Br)cc2)CC1 | 1 | 13 | 0 | -3 | x | x
Cc1ccc(N(CC(=O)NCCC2=CCCCC2)S(C)(=O)=O)cc1Cl | 18 | 3 | 0 | 15* | 1 | -8
COc1ccccc1N(CC(=O)Nc1ccccc1C(=O)NCC(C)C)S(C)(=O)=O | 3 | 7 | 0 | 13* | -1 | -7
N#CCOc1ccc(Br)cc1C1NC(=S)NC(c2ccccc2)=C1C(N)=O (configuration not stated) | -10 | -8 | 0 | -1 | x | x
CCOC(=O)c1ccccc1NC(=O)c1ccoc1C | 11 | 7 | 0 | 1 | x | x
C=CCOc1ccc(C(=O)N2CCN(c3ccc(OC)cc3)CC2)cc1 | 8 | -8 | 1 | 6.1* | 0 | 5
O=c1[nH]n(-c2cccc(Cl)c2)c(O)c1/C=C1\C=Nc2ccccc21 | 7 | -17 | 0 | 1 | x | x
CCC(=O)N1C(=O)CC(C)N(C(=O)CC)c2ccccc21 (configuration not stated) | -7 | 1 | 0 | 5.9* | 0 | -1
O=C(NCc1ccccc1)c1ccc2nc(N3CCc4ccccc4C3)sc2c1 | -1 | -63 | 0 | 5.6* | 0 | -1
SMILES | MITF inh | TEAD-YAP inh | FBW7 act | GPR151 activ | GPR151 confirm | GPR119 counter
CCCNC(=O)c1ccc2nc(N3CCc4ccccc4C3)sc2c1 | 5 | -55 | 0 | -2 | x | x
COc1ccc(Cl)cc1NC(=O)CN(c1cccc(Cl)c1)S(C)(=O)=O | -9 | 11 | 0 | 6.8* | -1 | 7
COC(=O)CN(c1ccc(Cl)cc1Cl)S(C)(=O)=O | 6 | 5 | 0 | 7.3* | -1 | -11
C[C@H]1O[C@@H](O[C@H]2[C@@H](O)C[C@H](O[C@H]3[C@@H](O)C[C@H](O[C@H]4CCC5(C)[C@H](CC[C@@H]6[C@@H]5C[C@@H](O)C5(C)C(C7=CC(=O)OC7)CCC65O)C4)O[C@@H]3C)O[C@@H]2C)C[C@H](O)[C@@H]1O (some centres not stated) | -7 | x | 0 | 5.0* | 0 | 98*
c1cc(Nc2ccc3c(c2)OCO3)nc(Nc2ccc(N3CCOCC3)cc2)n1 | 2 | 71* | 0 | 5.1* | 1 | 27
COc1ccc(N/C=C(/C#N)c2nc(-c3ccccc3)cs2)cc1 | 4 | -3 | 0 | 10.0* | -1 | -14
CCSc1ccccc1C(=O)Nc1cccnc1 | 12 | 5 | 0 | 2 | x | x
NC(=O)c1ccccc1NC(=O)CCN1C(=O)c2cccc([N+](=O)[O-])c2C1=O | 9 | -1 | 1 | 5.4* | -1 | 8
COc1cc(C2Nc3ccccc3NC3=C2C(=O)CC(c2ccc4c(c2)OCO4)C3)ccc1OC(C)=O (configuration not stated) | -8 | -8 | 0 | 17* | 2 | 16
CCOc1ccc(-c2csc(/C(C#N)=C/c3ccccc3OCC)n2)cc1 | 7 | -6 | 0 | 6.2* | 5 | 13
Cn1c(=O)n(C)c2cc(/C=C(/C#N)c3ccc([N+](=O)[O-])cc3)ccc21 | 12 | 7 | 1 | 1 | x | x
O=C1Nc2ccccc2Oc2cc([N+](=O)[O-])cc(Oc3ccc(Br)cc3)c21 | 5 | 4 | 0 | 11* | 1 | 1
CS(=O)(=O)N(CC(=O)NC1CC2CCC1C2)c1ccc(F)c(Cl)c1 (configuration not stated) | 10 | 1 | 0 | 7.8* | 0 | -5
O=c1c2ccccc2ncn1Cc1ccccc1Cn1cnc2ccccc2c1=O | 12 | 6 | 0 | 0 | x | x
CCOC(=O)c1ccccc1NC(=O)CN(c1ccc(F)c(Cl)c1)S(C)(=O)=O | 0 | -15 | 0 | 5.2* | 0 | 10
COc1cccc(CN2CCN(C(=O)c3c(OC)cccc3OC)CC2)c1 | 17 | 4 | 0 | 0 | x | x
CN1CCN(C(=O)c2ccc(-c3nc4ccc(C(=O)NCCOc5ccccc5)cc4s3)cc2)CC1 | -8 | -24 | 0 | 5.3* | 2 | 3
COc1cc2[nH]c(=S)n(CCc3ccc(S(N)(=O)=O)cc3)c(=O)c2cc1OC | -1 | -16 | 0 | -1 | x | x

Screening data: PubChem, The Scripps Research Institute Molecular Screening Center
